In all, about 4,100 sequences were measured (“RBNS R-value (6-mer enrichment in protein-bound RNA vs input library)”: median about 0.96, highest 2% from about 2.4 on). The sample holds the highest values, similar sequences and a random draw of the others, so the mix is not that of the screen.
System: PyIESI-1 RRM domain (Plasmodium yoelii PY17X_0911200 aa 795-956, GST fusion)
Test: RBNS R-value (6-mer enrichment in protein-bound RNA vs input library) (ratio); higher = stronger binding preference; the methods of the paper give 50 / 100 / 500 nM protein instead
Procedure: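 RNA Bind-n-Seq: recombinant GST-tagged IESI-1 RRM domain was incubated at room temperature with a random 40-nt in vitro transcribed RNA library at 250, 500 or 1000 nM protein. Bound RNA was pulled down on glutathione beads and sequenced. R-value is the enrichment of each 6-mer in the bound RNA relative to the input library. Each 6-mer sits inside the random 40-mer context, not as an isolated oligo. Values are replicate 1 only.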

Sequence | RBNS R-value (protein concentration: 250 nM) | RBNS R-value (protein concentration: 500 nM) | RBNS R-value (protein concentration: 1000 nM)
UACUUC | 0.69 | 0.719 | 0.702
UAUUGA | 1.66 | 1.61 | 1.65
ACUGAU | 4.56 | 4.17 | 4.36
GAUUCG | 2.64 | 2.49 | 2.51
AAUCAC | 0.701 | 0.714 | 0.718
UAUGAA | 0.826 | 0.838 | 0.811
UUAGCC | 0.885 | 0.907 | 0.915
UGUGAG | 1.11 | 1.1 | 1.05
CAGAUA | 0.96 | 0.988 | 1.02
UGUUUC | 0.901 | 0.972 | 0.97
CUGAUG | 6.48 | 5.8 | 5.87
AAUUCG | 1.08 | 1.08 | 1.08
GACCAG | 1.1 | 1.11 | 1.09
GAUCGG | 0.955 | 0.963 | 0.942
ACCCAG | 1.32 | 1.27 | 1.32
GGGUUU | 0.955 | 0.992 | 0.97
UCGAUG | 2.22 | 2.24 | 2.37
CGAUCU | 1.15 | 1.15 | 1.19
CGAUGU | 2.03 | 2.04 | 2.13
UAUUAC | 0.487 | 0.514 | 0.489
UAUGCG | 0.859 | 0.856 | 0.873
AUUUGC | 1.82 | 1.76 | 1.77
UUCUGC | 1.19 | 1.21 | 1.22
GAUUUG | 4.2 | 3.81 | 3.78
ACGAAC | 0.96 | 0.939 | 0.926

Sequence | RBNS R-value (protein concentration: 250 nM) | RBNS R-value (protein concentration: 500 nM) | RBNS R-value (protein concentration: 1000 nM)
CGAUUU | 2.59 | 2.56 | 2.71
UGAUAC | 3.65 | 3.59 | 3.96
GGGAUG | 1.3 | 1.28 | 1.27
GUGAUG | 5.06 | 4.7 | 4.68
GAUAAU | 1.7 | 1.73 | 1.86
ACAUCG | 0.752 | 0.777 | 0.749
UGAUCC | 2.58 | 2.6 | 2.82
AGAUUA | 1.09 | 1.16 | 1.25
CAUGAA | 0.887 | 0.913 | 0.901
UUAUGC | 0.736 | 0.778 | 0.779
CCUAGC | 0.86 | 0.888 | 0.886
AGAUUU | 1.72 | 1.72 | 1.83
AAUUCU | 1.06 | 1.05 | 1.06
CUGACC | 1.23 | 1.22 | 1.27
AUGAGA | 1.6 | 1.58 | 1.57
GCGCAG | 1.01 | 1.03 | 1.03
GAAUCA | 0.819 | 0.828 | 0.81
UGAUCA | 2.37 | 2.38 | 2.64
AAUUCC | 1.12 | 1.09 | 1.12
GACAAC | 1.09 | 1.07 | 1.07
ACUGCG | 1.12 | 1.13 | 1.13
CGUGAU | 3.46 | 3.26 | 3.39
UCGUGG | 0.808 | 0.811 | 0.782
CUAUUU | 0.653 | 0.681 | 0.664
CAUGUC | 0.705 | 0.722 | 0.733

— the supplement of paper PMC13392028
